Assay results as given in ChEMBL document CHEMBL1961873, “Compounds: GSK PKIS; Assays: Nanosyn kinase panel” (2012).

What was measured:
[1] = molecular target: Serine/threonine-protein kinase PAK 6 (Homo sapiens) (UniProt Q9NQU5); conditions: at 1 µM;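 also: values are mean percent inhibition of PAK6 kinase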
[2] = system: Tyrosine-protein kinase ABL1 (Homo sapiens), P00519 [E255K]; conditions: at 0.1 µM
[3] = system: Tyrosine-protein kinase ABL1 (Homo sapiens), P00519 [E255K]; conditions: at 1 µM
[4] = system: Tyrosine-protein kinase ABL1 (Homo sapiens), P00519 [H396P]; conditions: at 0.1 µM
[5] = system: Tyrosine-protein kinase ABL1 (Homo sapiens), P00519 [H396P]; conditions: at 1 µM
[6] = system: Tyrosine-protein kinase ABL1 (Homo sapiens), P00519 [M351T]; conditions: at 0.1 µM
[7] = system: Tyrosine-protein kinase ABL1 (Homo sapiens), P00519 [M351T]; conditions: at 1 µM
[8] = system: Tyrosine-protein kinase ABL1 (Homo sapiens), P00519 [Q252H]; conditions: at 0.1 µM
[9] = system: Tyrosine-protein kinase ABL1 (Homo sapiens), P00519 [Q252H]; conditions: at 1 µM
[10] = system: Tyrosine-protein kinase ABL1 (Homo sapiens), P00519 [T315I]; conditions: at 0.1 µM

Serine/threonine-protein kinase PAK 6 (Homo sapiens), sequence (Q9NQU5 whole entry, looked up): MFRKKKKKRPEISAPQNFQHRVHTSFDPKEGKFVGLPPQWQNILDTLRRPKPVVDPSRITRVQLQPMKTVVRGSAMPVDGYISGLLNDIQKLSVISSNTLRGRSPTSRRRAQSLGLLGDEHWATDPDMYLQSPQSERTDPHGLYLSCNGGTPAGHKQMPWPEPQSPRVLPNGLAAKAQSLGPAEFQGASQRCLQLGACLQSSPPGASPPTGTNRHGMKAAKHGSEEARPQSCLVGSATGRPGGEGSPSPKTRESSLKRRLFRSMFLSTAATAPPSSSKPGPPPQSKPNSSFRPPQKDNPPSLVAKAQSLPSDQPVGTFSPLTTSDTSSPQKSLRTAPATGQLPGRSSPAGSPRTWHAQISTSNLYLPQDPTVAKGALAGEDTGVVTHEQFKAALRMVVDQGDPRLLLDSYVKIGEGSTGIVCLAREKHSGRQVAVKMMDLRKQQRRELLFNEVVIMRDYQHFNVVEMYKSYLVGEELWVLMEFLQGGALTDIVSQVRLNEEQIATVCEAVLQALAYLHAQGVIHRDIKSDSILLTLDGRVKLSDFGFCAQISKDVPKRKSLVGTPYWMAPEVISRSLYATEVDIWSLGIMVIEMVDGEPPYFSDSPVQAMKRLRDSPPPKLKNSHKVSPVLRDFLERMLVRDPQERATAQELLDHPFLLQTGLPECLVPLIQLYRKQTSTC

SMILES | inhibition [1] [%] | inhibition [2] [%] | inhibition [3] [%] | inhibition [4] [%] | inhibition [5] [%] | inhibition [6] [%] | inhibition [7] [%] | inhibition [8] [%] | inhibition [9] [%] | inhibition [10] [%]
COC(=O)c1ccc2c(c1)C(=Cc1cc(Br)c(O)c(Br)c1)C(=O)N2 | -6.8 | 2.18 | 13.1 | 4.03 | 14.9 | 0.64 | 12.9 | 2.75 | 15.8 | 1.82
Nc1nccc(C#Cc2cncnc2Nc2ccc(OCc3cccc(F)c3)c(Cl)c2)n1 | 1.07 | 3.67 | 3.58 | 3.32 | 2.76 | 1.11 | 0.59 | 2.18 | 0.52 | 2.46
Cc1cc(Cl)cc2c1NC(=O)C2=NNc1ccc(S(N)(=O)=O)cc1 | -1.69 | 1.25 | 5.11 | 2.97 | 8.01 | -0.27 | 6.65 | 4.15 | 7.11 | 1.38
CN(c1ccc(NC(=O)Nc2ccc(OC(F)(F)F)cc2)cc1)c1ccnc(Nc2cccc(S(N)(=O)=O)c2)n1 | -2 | 17.2 | 65.3 | 47.6 | 86.9 | 64.9 | 91.2 | 65.8 | 90.2 | 48.7
NC(=O)c1cccc(Nc2nccc(Nc3cccc(F)c3)n2)c1 | -5.46 | 7.73 | 47 | 9.26 | 56.1 | 9.02 | 57.7 | 9.5 | 53.9 | 1.3
Cc1ccc(C(=O)NC2CC2)cc1-c1ccc2[nH]ncc2c1 | -8.86 | -0.87 | -0.81 | -1.68 | 1.02 | 1.39 | 2.89 | -1.32 | 2.09 | -2.71
CC(C)c1ccc2c(c1)NC(=O)/C2=N/Nc1ccc(S(N)(=O)=O)cc1 | -5.25 | 1.09 | 12 | 5.36 | 33.7 | 7.06 | 38 | 4.4 | 26.6 | 1.24
ON=C1CCc2cc(-c3nc(C4CCNCC4)[nH]c3-c3ccncc3)ccc21 | 0 | -0.03 | 0.64 | 0.53 | 2.54 | 0.36 | 1.06 | 1.13 | 2.38 | 1.29
CCCN1CCCC(c2ccc(Nc3nc(Nc4cc(F)ccc4C(N)=O)c4cc[nH]c4n3)c(OC)c2)C1 (stereo not given) | -5.69 | 3.9 | 5.75 | 5.07 | 4.96 | 1.54 | 5.35 | 4.96 | 7.24 | 4.52
NS(=O)(=O)c1cccc(-c2cc3ccncc3cc2OCc2ccccc2)c1 | -4 | 1.9 | 4.18 | 4.37 | 9.55 | 3.86 | 8.19 | 3.13 | 6.44 | 3.3
N#Cc1c(NC(=O)c2ccccc2F)sc2c1CCCC2 | 3.35 | -0.62 | 1.08 | 0.3 | -1.4 | 0.7 | 0.57 | -0.76 | -0.72 | -0.91
COc1cccc(-n2nc(C)c3c(N/N=C(\C)c4ccncc4)ncnc32)c1 | -5.25 | 1.05 | 1.53 | 0.51 | 4.07 | -0.39 | 4.06 | 0.65 | 3.19 | -2.26
NS(=O)(=O)c1cccc(Nc2cc(-c3ccc(F)cc3)n[nH]2)c1 | 13 | 1.07 | 8.03 | 5.72 | 15.4 | 2.42 | 19.8 | 4.73 | 18.2 | 1.49
CCn1c(-c2nonc2N)nc2c(C#CC(C)(C)O)nc(OCCNC)cc21 | 1.16 | 2.13 | 2.96 | 3.72 | 4.85 | 1.62 | 3.61 | 3.81 | 4.6 | 1.77
C[C@@H](Oc1cc(-n2cnc3ccc(OCC4CCN(C)CC4)cc32)sc1C(N)=O)c1ccccc1C(F)(F)F | -0.65 | -1.19 | 0.71 | -1.32 | 1.14 | 0.4 | 2.58 | -0.85 | 1.8 | 0.36
c1ccc(Nc2ncc(-c3ccccc3)o2)cc1 | -5.22 | 2.44 | 8.33 | 6.74 | 20.6 | 1.76 | 17.6 | 5.59 | 13.7 | -0.57
c1ccc(Cc2nc3ccc(Nc4ncnc5ccccc45)cc3[nH]2)cc1 | 7.47 | 2.13 | 4.34 | 1.27 | 3.84 | 0.27 | 5.2 | 4.19 | 6.39 | 2.12

SMILES | inhibition [1] [%] | inhibition [2] [%] | inhibition [3] [%] | inhibition [4] [%] | inhibition [5] [%] | inhibition [6] [%] | inhibition [7] [%] | inhibition [8] [%] | inhibition [9] [%] | inhibition [10] [%]
Cc1cc(O)cc(C)c1/C=C/c1cncc(C(=O)N(C)C)c1 | -3.14 | 2.42 | 5.44 | 4.36 | 8.17 | 3.42 | 7.17 | 4.29 | 8.87 | 2.58
Oc1cccc(-c2nc(-c3ccccc3)[nH]c2-c2ccncc2)c1 | 2.02 | 6.54 | 26.7 | 9.87 | 36.6 | 8.39 | 31.3 | 7.9 | 27 | 3.52
COC(=O)Nc1nc2cc(Oc3ccc(NC(=O)Nc4cccc(Br)c4)cc3)ccc2[nH]1 | -4.46 | 4.52 | 5.09 | 16.4 | 35 | 42.6 | 54.6 | 39.7 | 57.8 | 30.1
NS(=O)(=O)c1ccc(NC=C2C(=O)Nc3ccc4ncsc4c32)cc1 | -1.77 | 6.89 | 37.9 | 10.9 | 46.7 | 10.9 | 50.6 | 14.4 | 56.3 | 15
CC(C)c1ccc(Nc2nccc(-c3cnn4ncccc34)n2)cc1 | 2.84 | 1.9 | 4.45 | 3.09 | 8.88 | 1.81 | 10.2 | 2.85 | 11.6 | 2.34
CCn1c(-c2nonc2N)nc2ccc(F)cc21 | 0.67 | 2.57 | 4.59 | 4.55 | 4.61 | 2.2 | 2.4 | 4.86 | 3.17 | 3.34
Nc1ccc(C#Cc2cncnc2Nc2ccc(OCc3cccc(F)c3)c(Cl)c2)cc1 | -1.86 | 2.88 | 3.39 | 2.21 | 2.72 | -1.21 | 0.91 | 2.9 | 2.24 | 1.6
COc1cccc(-n2ncc3c(N/N=C/c4ccc(S(C)(=O)=O)cc4)ncnc32)c1 | 5.24 | 79 | 93.4 | 85.2 | 94.1 | 84.9 | 95.5 | 87.2 | 95 | 49.4
CCOc1nccc2c1nc(-c1nonc1N)n2CC | 12.4 | 1.66 | 3.45 | 1.16 | 6.55 | 1.78 | 5.68 | 2.67 | 6.45 | 1.75
CN(C)c1cc2c(Nc3ccc4c(cnn4Cc4ccccc4)c3)ncnc2cn1 | -3.27 | 1.1 | 1.85 | 0.57 | 0.96 | -0.53 | 1.01 | 0.79 | 3.55 | -1.13
COc1cc2ncn(-c3cc(OCc4ccccc4S(C)(=O)=O)c(C#N)s3)c2cc1OC | 9.78 | 9.96 | 46.7 | 12.2 | 49.5 | 9.97 | 49.6 | 10 | 43.9 | 6.41
NC(=O)c1sc(-n2cnc3ccccc32)cc1OCc1ccccc1Br | -4.72 | 2.67 | 4 | 4.21 | 6.63 | 0.66 | 3.16 | 3.16 | 4.86 | 3.2
CCS(=O)(=O)c1ccc(OC)c(Nc2ncc(-c3cccc(OC)c3)o2)c1 | 2.64 | 34 | 81.1 | 41.6 | 85.4 | 43.2 | 86.1 | 46.6 | 86.5 | 6.23
Cc1ccc(O)cc1Nc1ccnc2ccc(S(C)(=O)=O)cc12 | 4.09 | 94.4 | 95.8 | 94.8 | 96.4 | 90.6 | 94.3 | 93 | 96.3 | 3.68
CCS(=O)(=O)c1ccc(OC)c(Nc2nccc(N(C)c3ccc4c(C)n[nH]c4c3)n2)c1 | -6.63 | 50.5 | 88.7 | 61.1 | 90.5 | 54 | 88.3 | 57.7 | 89.6 | 3.83
Cc1ccc(NC(=O)CC2CC2)cc1-c1ccc(C(=O)NCC2CC2)cc1 | 1.56 | 4.24 | 5.26 | 6.77 | 3.96 | 4.32 | 3.09 | 6.39 | 4.54 | 2.14
